Source: PubChem BioAssay
Measured potencies and affinities stand elsewhere. The source made the active and inactive calls. No cut-off is given here; in the data, nearly all actives have IC50 up to about 0.98 µM.

molecular target: Calcium-dependent protein kinase 1 (Plasmodium falciparum (isolate 3D7)) (UniProt P62344); assay: PfCDPK1 kinase inhibitors, biochemical, TCAMS library (AID 1159585); conditions: recombinant PfCDPK1, Kinase-Glo ATP depletion luminescence;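 note: inhibitors leave more ATP so luminescence rises with inhibition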
Sequence (P62344 whole entry, looked up): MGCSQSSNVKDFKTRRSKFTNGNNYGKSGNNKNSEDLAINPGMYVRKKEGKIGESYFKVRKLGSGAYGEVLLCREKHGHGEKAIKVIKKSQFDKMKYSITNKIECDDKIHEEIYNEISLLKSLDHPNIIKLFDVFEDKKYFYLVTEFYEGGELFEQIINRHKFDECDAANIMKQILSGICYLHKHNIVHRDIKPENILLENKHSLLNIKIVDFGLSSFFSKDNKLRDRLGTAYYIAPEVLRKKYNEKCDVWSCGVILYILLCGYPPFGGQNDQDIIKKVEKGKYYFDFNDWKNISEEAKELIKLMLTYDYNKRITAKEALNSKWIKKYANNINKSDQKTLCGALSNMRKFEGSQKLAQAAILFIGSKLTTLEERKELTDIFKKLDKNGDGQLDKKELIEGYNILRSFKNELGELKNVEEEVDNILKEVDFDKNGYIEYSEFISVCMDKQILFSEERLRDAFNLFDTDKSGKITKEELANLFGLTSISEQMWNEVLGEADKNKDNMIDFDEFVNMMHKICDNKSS

outcome, inactive:
CC(C)n1cc2c(ccc3nc(N)nc(N)c32)n1
CCN(CC)CCNc1nc(C=Cc2ccc(Cl)cc2)nc2cc3ccccc3cc12
Cc1cccc(C(=O)N2CCN(Cc3cccc(NC(=O)c4ccco4)c3)CC2)c1
CC1(CCN2CCC(c3c[nH]c4cnccc34)CC2)CCCc2c(Br)cccc2C1=O (stereo not given)
CC(C)N(CC(=O)c1ccc(O)c(C(=O)O)c1)Cc1ccccc1
O=C(COc1ccccc1Cc1ccccc1)Nc1cc(Cl)ccc1-n1cncn1
Cc1ccccc1C1CCN(c2ccc(C(=O)Nc3ccccc3)cn2)CC1
COc1ccc(CCNC(C)Cc2ccc(C(=O)Nc3ccc(CC(C)NCCc4cccc(Cl)c4)cc3)cc2)cc1 (stereo not given)
CC1(C)N=C(N)N=C(N)N1OCC1CCCCC1
Cc1cc(N[C@@H](CC(C)C)C(=O)NCc2cccs2)nc(Nc2ccccc2)n1
COc1cc(Cc2cnc(N)nc2N)cc(OCCCCCC(N)=O)c1OC
CCn1ccc2c3c(N)nc(N)nc3ccc21
COc1ccc(-c2ccc(NC(=O)c3ccc(C#N)cc3)cc2)cc1CN(C)CCN(C)C
COCCN1CCC(N(Cc2ccc(-c3ccc(OC(F)(F)F)cc3)cc2)C(=O)Cn2c(CCc3cccc(F)c3F)cc(=O)c3ccccc32)CC1
CC(C)CCN(Cc1cncn1Cc1ccccc1F)C(=O)c1cncc(-c2ccccc2)c1
Nc1cccc(CNCc2ccc(-c3ccc(-c4nc5ccc(F)cc5[nH]4)s3)cc2)c1
CC(C)CC1c2[nH]c3ccccc3c(=O)c2CN1C(=O)OC(C)(C)C (stereo not given)
Cc1cccc(CC(N)=NCCCCCCN=C(N)Cc2cccc(C)c2)c1
CN1CCN(c2ccnc3ccc(NC(=O)Nc4ccc(-c5ccccc5)cc4)cc23)CC1
Cc1ccc2c(OCCN3CCC(Cc4ccc5c(c4)NC(=O)CO5)CC3)cc(F)cc2n1
Cc1nn(-c2ccc(Cl)cc2)c2[nH]c(CN3CCN(c4cccc(Cl)c4)CC3)cc(=O)c12
CC(CN(C)C)C(=O)Nc1cccc(-c2ccc(-c3nc4ccccc4[nH]3)s2)c1 (stereo not given)
CN1CCN(CCCN(Cc2ccc(-c3cccc(CNCc4ccc5c(c4)OCO5)c3)cc2)C(=O)Nc2ccccc2)CC1
Cc1cnc(Nc2ccccc2)nc1N[C@@H](CCCN)C(=O)Nc1ccccc1
CC(C)(C)SCC(O)Cn1c2ccc(Br)cc2c2cc(Br)ccc21 (stereo not given)
